Where “and” joins values, the source holds several entries; their conditions need not be identical. Equal entries are not always repeated. This is part of a sample that, as a whole, favours compounds with a hit. Of some 83,000 tested, about 20% had one in any assay.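 The test compound was applied at a single concentration to cells in 96-well plates for 48 hours, and percent growth was recorded.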 Calls of active or inactive are those of the source.

The assay relates to BT-549 breast. In words: NCI-60 one-dose screen, 48 h (100 = growth as untreated, 0 = no growth, -100 = all killed). Particulars: 10 µM. The procedure:
Growth inhibition of the BT-549 human tumor cell line is measured as a screen for anti-cancer activity. Cells are grown in 96 well plates and exposed to the test compound for 48 hours. Compounds are tested at a single concentration, which is 10^-5 M for most compounds. The reported endpoint is percent growth (GI% or GIPRCNT), where numbers from 0 - 100% represent growth inhibition, and numbers from -100% - 0 represent cell death. For example, a value of 40 represents 60% growth inhibition. A value of 0 means no net growth occurred over the course of the experiment. A value of -40 indicates 40% of cells at the beginning of the experiment died by the end of the experiment. A value of -100 means all cells are dead at the end of the experiment.
NCI-60 Human Tumor Cell Lines Screen was performed using the standard one-dose NCI protocol, which is described in more detail at https://dtp.cancer.gov/discovery_development/nci-60/default.htm.
Compounds with GIPRCNT values below 10 were considered active. Activity score was based on GIPRCNT using the following formula: […]
Score is 0 for GIPRCNT values of 100 or above, 50 for GIPRCNT values of 0, and 100 for GIPRCNT values of -100.
Consider `COc1cccc2c1cc([N+](=O)[O-])c1c(C(=O)O)cc3c(c12)OCO3`, for which the growth was 120% (inactive).
To `CC1=C[C@H]2O[C@@H]3C[C@@H](O)[C@](C)([C@@]2(C)CC1)[C@@]31CO1` belongs 21.1% (inactive); to `CN(CCF)/N=N/c1nc[nH]c1C(N)=O`, 85.8% (inactive); to `CC1=C(CN(O)C(N)=O)C2=C(C)C3(CC3)[C@@](C)(O)C(=O)C2=C1`, -24.5% (active).
To `CCCCCCCCCC(=O)N[C@@](C)(CC)C(=O)N1CCC[C@H]1C(=O)N[C@@H](CC(C)C)C(=O)N[C@@](C)(CC)C(=O)N[C@@H](CCC(N)=O)C(=O)N[C@H](CCC(N)=O)C(=O)NC(C)(C)C(=O)NC(C)(C)C(=O)N[C@@H](CCC(N)=O)C(=O)N[C@H](CC(C)C)C(=O)N[C@H](CO)CC(C)C` belongs -91% (active) and -85.5% (active).
Take `CC1=C2C(=C[C@@](C)(C=O)[C@@H]2O)C(=O)[C@](C)(O)C12CC2`: the growth is -6.13% (active).
Under `CC1=C2C(=O)[C@](C)(CO)C=C2C(=O)[C@](C)(O)C12CC2` stands 8.15% (active); under `NC1CCc2cc(O)c(O)cc2C1` (centres undefined), 86.3% (inactive); under `CCC(C)[C@H]1C(=O)O[C@H](C(C)C)C(=O)N(C)[C@@H](C(C)C)C(=O)O[C@H](C(C)C)C(=O)N(C)[C@@H](C(C)C)C(=O)O[C@H](C(C)C)C(=O)N1C` (some centres undefined), 14.2% (inactive).
Under `CC1=C(CN(O)C(N)=O)C2=C(C)C3(CC3)[C@](C)(O)C(=O)C2=C1` stands 12.9% (inactive).
On to `C[C@@H]1C[C@H]2C(=O)O[C@@H](C)C(NC(=O)[C@H](Cc3cc(F)cc(F)c3)NC(=O)Nc3ccc(OS(=O)(=O)F)cc3)C(=O)N3CCC[C@H]3C(=O)N3CCO[C@H](C)[C@H]3C(=O)N[C@@H](CO)C(=O)N2C1` (some centres undefined), for which the growth is 22.4% (inactive).
Take `C/C=C\C(=O)O[C@@H]1CC2O[C@@H]3C=C(C)C(=O)C[C@]3(C)[C@]1(C)[C@]21CO1`: the growth was -22.8% (active).
In the case of `COC1[C@@H]2C[C@H]3C(C)(C)O[C@@](C/C=C(/C)C(=O)O)(C2=O)[C@]32Oc3c(CC=C(C)C)c4c(c(O)c3C(=O)[C@H]12)C=CC(C)(C)O4` (some centres undefined), the growth was -3.07% (active).
To `CC1=C[C@H]2O[C@@H]3C[C@H]4OC(=O)/C=C\C=C\[C@H]([C@@H](C)O)OCC/C(C)=C/C(=O)OC[C@@]2(CC1)[C@]4(C)[C@]31CO1` belongs -28.6% (active); to `COc1cc(OC)c(S(=O)(=O)N(CCCl)CCCl)cc1C(=O)/C=C/c1ccc(Cl)cc1`, 53% (inactive).
On to `CC1=C[C@H]2O[C@@H]3C[C@H]4OC(=O)/C=C\C=C\[C@H]([C@@H](C)O)OCC[C@@H](C)[C@H](O)C(=O)OC[C@@]2(CC1)[C@]4(C)[C@]31CO1`, for which the growth is -24.8% (active).
Under `COc1cc(C)c(-c2ccc(OC)c(=O)cc2C)c(OC)c1OC` stands 15.7% (inactive) and 120% (inactive).
On to `CC1=C2C(=C[C@@](C)(COS(C)(=O)=O)[C@@H]2O)C(=O)[C@](C)(O)C12CC2`, for which the growth was -15.9% (active).
Under `N#Cc1c(-n2c(Br)c(Br)c3cc(Br)ccc32)[nH]c2c(Br)cc(Br)cc12` stands -54.7% (active); under `CC(C)=CCc1c2c(c(O)c3c1O[C@]14C(=C[C@@H]5C[C@H]1C(C)(C)O[C@@]4(C/C=C(/C)C(=O)O)C5=O)C3=O)C=CC(C)(C)O2`, -11.2% (active).
Regarding `COC(=O)[C@H]1[C@@H](O)[C@@]2(O)c3c(OC)cc(OC)cc3O[C@@]2(c2ccc(OC)cc2)[C@@H]1c1ccccc1`, the growth is -17.5% (active).
Consider `CC1=C2C(=C[C@@](C)(COC(=O)c3ccc(S(=O)(=O)F)cc3)[C@@H]2OC(=O)c2ccc(S(=O)(=O)F)cc2)C(=O)[C@](C)(O)C12CC2`, for which the growth was -90.2% (active).
As for `COc1cc2c(cc1OC)[C@@H]1N(CC2)C(=O)c2ccccc2[C@@]1(C)C(=O)O`, the growth was 108% (inactive).
Take `O=C(CCCc1ccc(N(CCCl)CCCl)cc1)OCc1ccccc1`: the growth is 95.5% (inactive).
As to `C/C=C/CC(C)C(O)[C@H](NC(=O)[C@@H]1CCCN1C(=O)C(C)(C)NC(=O)CCCCCCCCC)C(=O)NC(C)(C)C(=O)N[C@@H](CCC(N)=O)C(=O)N[C@H](CCC(N)=O)C(=O)NC(C)(C)C(=O)NC(C)(C)C(=O)N[C@@H](CCC(N)=O)C(=O)N[C@H](CC(C)C)C(=O)N[C@H](CO)CC(C)C` (some centres undefined), the growth was -77.4% (active) and -78.3% (active).
Under `CC(=O)O[C@@H]1C[C@H]2O[C@@H]3C=C(C)CC[C@]3(C)[C@]1(C)[C@]21CO1` stands -14.3% (active); under `CC(=O)O[C@@H]1[C@@H]2O[C@H]2[C@@](C)(O)C(=O)[C@@H](C)C/C=C/[C@H]2[C@@H]3O[C@]3(C)[C@@H](C)C3[C@H](Cc4ccccc4)NC(=O)[C@@]312` (some centres undefined), 29.8% (inactive); under `CC(C)(O)/C=C/C(=O)[C@](C)(O)[C@H]1[C@H](O)C[C@@]2(C)[C@H]3CC=C4[C@@H](C[C@H](O)C(=O)C4(C)C)[C@]3(C)C(=O)C[C@]12C`, -24.5% (active).
To `C/C=C/CC(C)C(O)[C@H](NC(=O)[C@@H]1CCCN1C(=O)C(C)(C)NC(=O)CCCCCCC)C(=O)N[C@@](C)(CC)C(=O)N[C@@H](CCC(N)=O)C(=O)N[C@H](CCC(N)=O)C(=O)NC(C)(C)C(=O)NC(C)(C)C(=O)N[C@@H](CCC(N)=O)C(=O)N[C@H](CC(C)C)C(=O)N[C@H](CO)CC(C)C` (some centres undefined) belongs 118% (inactive) and -60.9% (active); to `COc1cc2c(O[C@@H]3OC[C@H](O)[C@H](O)[C@H]3O)c3c(c(-c4ccc5c(c4)OCO5)c2cc1OC)C(=O)OC3`, 31% (inactive); to `CC1=C2C(=C[C@@](C)(COC(=O)c3ccc(S(=O)(=O)F)cc3)[C@@H]2O)C(=O)[C@](C)(O)C12CC2`, -88.2% (active).
As to `C=C1[C@@H](C)C2[C@H](Cc3ccccc3)NC(=O)[C@]23[C@H](OC(C)=O)/C=C/[C@@](C)(O)C(=O)[C@@H](C)C/C=C/[C@H]3[C@@H]1O` (some centres undefined), the growth is 12.4% (inactive).
As for `N#Cc1nc(-c2ccccc2)oc1N1CCC(S(=O)(=O)F)CC1`, the growth was 108% (inactive).
Turning to `C/C=C/CC(C)C(O)[C@H](NC(=O)[C@@H]1CCCN1C(=O)C(C)(C)NC(=O)CCCCCCCCC)C(=O)N[C@@](C)(CC)C(=O)N[C@@H](CCC(N)=O)C(=O)N[C@H](CCC(N)=O)C(=O)NC(C)(C)C(=O)NC(C)(C)C(=O)N[C@@H](CCC(N)=O)C(=O)N[C@H](CC(C)C)C(=O)N[C@H](CO)CC(C)C` (some centres undefined), the growth is -33.5% (active).
Under `CC1=C(CCC=NNC(N)=O)C2=C(C)C3(CC3)[C@@](C)(O)C(=O)C2=C1` stands -93.5% (active); under `C/C=C/CC(C)C(O)[C@H](NC(=O)[C@@H]1CCCN1C(=O)C(C)(C)NC(=O)CCCCCCCCC)C(=O)N[C@@](C)(CC)C(=O)N[C@@H](CCC(N)=O)C(=O)N[C@H](CCC(N)=O)C(=O)NC(C)(C)C(=O)N[C@@](C)(CC)C(=O)N[C@@H](CCC(N)=O)C(=O)N[C@H](CC(C)C)C(=O)N[C@H](CO)CC(C)C` (some centres undefined), -79.6% (active); under `CN1C(=O)[C@]23SSC1(C)C(=O)N2[C@H]1Nc2ccccc2C1([C@@]12c4ccccc4N[C@@H]1N1C(=O)C4(C)SS[C@]1(C(=O)N4C)[C@H]2O)[C@@H]3O` (some centres undefined), -99.5% (active).
Under `COc1cc2c(O[C@@H]3OC[C@H](OC(C)=O)[C@H](OC(C)=O)[C@H]3O)c3c(c(-c4ccc5c(c4)OCO5)c2cc1OC)C(=O)OC3` stands 23.4% (inactive).
Consider `C[C@@H]1CCC/C=C/[C@H]2C[C@@H](O)C[C@@H]2[C@@H](O)/C=C/C(=O)O1`, for which the growth is 6.57% (active).
